Assay outcomes: PubChem BioAssay, National Center for Advancing Translational Sciences (NCATS)
Many of the other results were omitted from the sample, so hits are more common in it than they were.
12-LOX inh = ALOX12 (human) lipoxygenase inhibition; P18054; purified 12hLO, xylenol orange hydroperoxide absorbance; Potency, µM (series often up to 108 µM), hits mostly inhibitors; 580,000 tested, 1.1% active
Target sequence (P18054 whole entry, looked up): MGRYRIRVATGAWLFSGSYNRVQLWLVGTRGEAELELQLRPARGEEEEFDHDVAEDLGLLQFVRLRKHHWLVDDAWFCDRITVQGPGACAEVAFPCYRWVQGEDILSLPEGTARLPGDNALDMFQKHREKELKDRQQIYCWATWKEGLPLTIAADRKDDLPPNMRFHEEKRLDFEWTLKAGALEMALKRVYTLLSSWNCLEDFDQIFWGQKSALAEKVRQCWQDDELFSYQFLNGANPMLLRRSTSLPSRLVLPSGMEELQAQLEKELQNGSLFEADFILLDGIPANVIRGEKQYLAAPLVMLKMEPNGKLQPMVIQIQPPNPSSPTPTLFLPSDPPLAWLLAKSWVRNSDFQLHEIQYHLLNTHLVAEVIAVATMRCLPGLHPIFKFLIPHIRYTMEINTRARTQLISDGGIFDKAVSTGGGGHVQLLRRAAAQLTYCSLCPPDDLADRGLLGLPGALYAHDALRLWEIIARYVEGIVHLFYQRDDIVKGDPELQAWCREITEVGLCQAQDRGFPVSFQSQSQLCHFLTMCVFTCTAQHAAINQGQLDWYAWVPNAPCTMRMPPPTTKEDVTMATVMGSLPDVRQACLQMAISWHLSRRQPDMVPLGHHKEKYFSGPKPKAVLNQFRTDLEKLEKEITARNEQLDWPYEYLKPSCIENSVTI
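Purified human 12hLO at 150 nM in 25 mM Hepes, 0.01% Triton X-100, pH 7.0, preincubated 15 min at room temperature with compound. Reaction started with 40 uM arachidonic acid, 30 min at room temperature. Hydroperoxide measured by Fe-xylenol orange, 573/405 nm absorbance ratio.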
DT40 TDP1 CPT = growth inhibition of DT40 Tdp1-/-;hTDP1 cells with camptothecin (screen for TDP1 inhibitors) | chicken DT40 Tdp1-/-;hTDP1 cells + 20 nM CPT, ATP luminescence, 48 h | Potency, µM (series often up to 46.2 µM), most hits filed as inhibitors | 420,000 tested, 12% active; further: nearly all actives have a fitted effect of over 55% in size
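Chicken DT40 Tdp1-/- cells stably complemented with human TDP1 were seeded at 400 cells/well in medium containing 20 nM camptothecin, exposed to pin-transferred compounds, and grown at 37 °C for at least 48 hr. Viability was read as ATP luminescence.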
TDP1 cell noCPT = qHTS for Inhibitors of human tyrosyl-DNA phosphodiesterase 1 (TDP1): qHTS in cells in absence of CPT; 420,000 tested, 15% active; DT40 Tdp1-/- hTDP1 cells, no CPT, ATP luminescence, 48 h; AID 686978, 2013; Potency, µM (series often up to 46.2 µM), hits mostly inhibitors; further: nearly all actives have a fitted effect of over 55% in size
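Readout: luminescence from CellTiter-Glo after 30 min in the dark at RT. Cells: DT40 Tdp1-/- with stable hTDP1, 400/well. Exposure: compounds alone, ≥48 hr, 37 °C.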
HT1080-NT tox = kills 2HG-producing HT-1080-NT fibrosarcoma cells; HT-1080-NT fibrosarcoma viability, CellTiter-Glo ATP luminescence, 48 h; Potency, µM (highest dose often 46.1 µM), actives largely listed as cytotoxic; 360,000 tested, 1.6% active; AID 686970;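 further: NT is the 2HG producing partner of a matched IDH1 knockdown line; nearly all actives have a fitted effect of over 55% in size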
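Fibrosarcoma NT cells, 750 per well in 5% FBS RPMI, were exposed to compound for 48 hours. Viability: CellTiter-Glo luminescence.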
HT1080 IDH1KD tx = toxicity to HT-1080 IDH1 knockdown cells (counter line). Potency, µM (highest dose often 46.1 µM), most hits filed as cytotoxic. AID 686971. 360,000 tested, 2% active. HT-1080 IDH1 knockdown viability, ATP luminescence, 48 h
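Knockdown cells (IDH1KD HT-1080) received compounds 2 h after plating at 750 cells/well and were kept 48 h at 37 °C in 5% FBS RPMI. A CellTiter-Glo luminescence read gave % activity for curve fitting.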
IL-1B inflam inh = inflammasome signaling inhibition, IL-1 beta readout; THP-1 LPS/ATP IL-1B secretion, AlphaLISA, 16 h; hits give low values; activity change, % at 57.5 µM; 360,000 tested, 4.7% active; in the data active means activity change below about -50%; inconclusive means mostly about -30% to -49%
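Secreted IL-1B measured by AlphaLISA bead assay after 16 h compound exposure of THP-1 cells; compounds (final up to 57.5 uM) added 1 h before LPS (250 ng/mL) and ATP (1.25 mM) stimulation; lower signal means less secretion.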
Numbers stand for hits; . = inactive; ? = inconclusive; / = not tested or not shown; [ ] = dose if it differs, or a comment. Unless noted, the call rests on the fitted dose curve; in most records, active means well fitted curve in the direction sought with a large enough effect; inconclusive means small, poorly fitted or top-dose-only effect, or another doubt; inactive means no such curve, though single readings can be large; an effect the other way counts as inactive or inconclusive.

SMILES	12-LOX inh	DT40 TDP1 CPT	TDP1 cell noCPT	HT1080-NT tox	HT1080 IDH1KD tx	IL-1B inflam inh
COCCN1C(=O)CC[C@]2(C(=O)NCc3cccc(OC)c3)CCCC[C@@H]12	.	/	/	/	/	/
COc1cccc(CN(C)C(=O)c2[nH]c(C)c(C(C)=O)c2C)c1OC	.	18µM	12µM	.	.	.
Cc1ccccc1C(=O)Nc1ccc(S(=O)(=O)N2CCC(c3nc4ccccc4s3)CC2)cc1	.	13µM	21µM	/	/	/
CN1CCN(Cc2cccc(Oc3ccc(Cl)cc3)c2)CC1	?	29.1µM	?	?	.	?
CCN1CCN(C(=O)c2cc(=O)c3cc(C)ccc3o2)CC1	.	.	.	.	.	.
Oc1ccccc1C1SC(c2ccccc2O)SC(c2ccccc2O)S1 (stereo not drawn)	?	?	?	14.6µM	?	-88.8
COc1ccc(S(=O)(=O)N2CCOC23CCN(S(=O)(=O)c2cccs2)CC3)cc1	.	13µM	16.4µM	.	.	.
Fc1ccccc1C1=NC(c2ccc(C(F)(F)F)cc2)=Nc2ccccc2N1	.	?	?	/	/	/
COc1ccc(CCNC(=O)c2ccc3c(c2)N(Cc2cccc(C)c2)C(=O)c2ccccc2S3(=O)=O)cc1OC	.	8.2µM	11.6µM	/	/	/
CN(C)CCN(Cc1cc2cc3c(cc2[nH]c1=O)OCO3)C(=S)NCc1ccco1	?	.	.	.	.	.
CC(=O)N1CC2(CCCCN2CC2CC2)Cc2ccccc21 (stereo not drawn)	.[6.33 µM]	/	/	/	/	/
O=C1N[C@@H](Cc2c[nH]c3ccccc23)COC(=O)[C@@H](Cc2ccc(F)cc2)CC/C=C/C[C@@H]1CC(=O)N(CCO)Cc1ccccc1	.	?	25.9µM	.	?	-60.3
Cn1cc(CN(C(=O)Nc2ccc(Cl)c(Cl)c2)C2CCCCC2)c2ccccc21	.	2.31µM	4.11µM	/	/	/
O=C(CSc1nnc(-c2ccc(Br)cc2)o1)N1CCN(C(=O)c2ccco2)CC1	.	?	18µM	.	.	.
O=S(=O)(Cc1ccccc1)N1CCC2(CCCCO2)CC1	.	/	/	/	/	/
Cc1ccc(CC(=O)NCC(c2ccco2)N(C)C)cc1C (stereo not drawn)	.	.	.	.	.	.
COc1cccc(/C=N/NC(=O)CSc2cccc3cccnc23)c1	?	?	12µM	.	.	.
OC(c1ccccc1)(C1CCCCC1)C(CN1CCOCC1)c1ccccc1 (stereo not drawn)	?	18.4µM	23.1µM	?	?	.
Cc1cc(Cl)c(S(=O)(=O)N2CCCCCC2)cc1OCC(=O)NC1CCCCC1	.	.	.	.	.	.
C=CCNc1nc2c(c(=O)n(C)c(=O)n2C)n1CC(O)COc1ccc(OC)cc1 (stereo not drawn)	.	/	/	/	/	/
Cc1ccc(NC(=O)CSc2ccc(-c3ccccn3)nn2)cc1F	.	16.4µM	11.6µM	.	.	.
COc1ccc(S(=O)(=O)N2CCCCCC2)cc1C(=O)N1CCN(c2ccc(F)cc2)CC1	.	?	21µM	.	.	?
Cc1cccnc1NC(=O)c1c(O)c2ccccc2n(C)c1=O	.	?	23µM	?	.	.
Cc1nc2ccc(C(=O)NC3CCCCNC3=O)cc2nc1C (stereo not drawn)	.	/	/	/	/	/
CS(=O)(=O)NCCC1=CCCCC1	.	.	.	.	.	.
SMILES	12-LOX inh	DT40 TDP1 CPT	TDP1 cell noCPT	HT1080-NT tox	HT1080 IDH1KD tx	IL-1B inflam inh
Cc1cccc(NC(=O)c2ccc3c(c2)CCN3S(C)(=O)=O)c1C	.	.	.	.	.	.
CCCSc1nnc(-c2nn(Cc3ccccc3)c(=O)c3ccccc23)o1	.	/	/	/	/	/
O=[N+]([O-])c1ccc2c(c1)CCCO[C@]21O[C@H](CCO)C[C@H](O)[C@H]1O	.	/	/	/	/	/
CC(/C=N/NC(=O)Cc1cccs1)=C\c1ccccc1	.	?	.	.	.	.
CCOc1ccccc1N1CCN(C(=O)CNC(=O)c2sc3ccccc3c2Cl)CC1	.	?	23µM	.	.	.
COc1ccc(Oc2coc3cc(OC(=O)N4CCOCC4)ccc3c2=O)cc1	.	16µM	?	.	.	.
O=C(Cn1nnc(-c2ccccc2)n1)N/N=C/c1ccco1	.	.	.	.	.	.
CCc1ccc(C(N)c2cccs2)cc1 (stereo not drawn)	.	/	/	/	/	/
CC1(Oc2ccc(Cl)cc2)CCN(Cc2ccc(OC(F)(F)F)cc2)C1 (stereo not drawn)	?	?	.	.	.	-81.0
CCn1cnc2cc(NCc3ccc(Br)cc3)ccc21	.	.	?	.	.	?
CC(Nc1ccc([N+](=O)[O-])cn1)c1cccc(Cl)c1 (stereo not drawn)	.	/	/	/	/	/
CN(CCc1ccccc1)C(=O)c1ccc(NC(=O)Cc2cccc(NC(=O)C3CCN(C(=O)C4CCC4)CC3)c2)cc1	.	16.4µM	20.6µM	.	.	.
CCOc1cc(N2CCOCC2)c(OCC)cc1NC(=O)Cc1ccccc1	.	.	?	.	.	.
Clc1cccc(CSc2nc(NCCc3ccccc3)c3ccccc3n2)c1	.	?	?	/	/	/
O=C(NCc1ccccc1Cl)c1cnc(N2CCCCC2)c2ccccc12	?	18.4µM	?	/	/	/
Nc1cc(N2CCN(Cc3ncc[nH]3)CC(C(=O)O)C2)ncn1 (stereo not drawn)	.	/	/	/	/	/
CC(C)N(c1ccccc1)c1ccc(NC(=O)[C@@H]2O[C@H](CO)[C@@H](O)[C@H]2O)cc1	.	21µM	?	.	.	.
Cc1ccc(C(=O)N2CCN(Cc3ccc(Cl)cc3)CC2)cc1C	.	/	/	/	/	/
O=C(Cc1ccccc1)Nc1c(C(=O)N2CCN(c3ccc(F)cc3)CC2)oc2ccccc12	.	16µM	26µM	/	/	/
Cc1cccc(NC(=O)c2cc(C)nc3ccccc23)c1	.	.	.	.	.	.
COCCN1CN(S(=O)(=O)c2ccccc2)c2nc3ccccc3nc21	?	.	.	.	.	.
CCCCCCN1C[C@H](n2cc(C3CC3)nn2)[C@@H](O)C[C@@H]1c1ccccc1	?	20.6µM	9.2µM	?	?	.
O=[N+]([O-])c1ccc(N2CCN(c3nc(-c4ccc(Cl)cc4)cs3)CC2)cc1	.	?	12µM	.	.	.
CC(C)Cn1c(=O)c2c(nc3n2CCCN3CCc2ccccc2)n(C)c1=O	.	16µM	15µM	.	.	?
N#CCC(=O)Nc1ncc(Cc2ccccc2Cl)s1	.	.	.	.	.	.
